Test results reported in the supplement of paper PMC6555819.

Columns and labels:
Test in all cases: PBM binding z-score (relative to random genomic background probes); higher = stronger binding; sequences stand for … in GC…GCGATTGACAGCGTAGAATGAAGG
[1] = tested on: RARb homodimer (NR concentration 270 nM)
Method in brief: (§1)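 The probes on custom Agilent 4×180K protein-binding microarrays were double-stranded, with 34-nt variable regions bearing direct-repeat seeds, single-nucleotide variants, half-site ablations and random human genomic background sequences. Incubation lasted 1 h with ligand-free nuclear receptor dimers in PBS pH 7.4, 2% milk, 0.02% Triton X-100, 1 mM DTT, 0.2 mg/mL BSA and 0.4 mg/ml salmon testes DNA. Antibodies against each partner (one per run) detected bound dimers, and fluorescence scans were regression-normalized. Binding z-scores take the random background probes as reference.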

[2] = tested on: RARg:RXRa (NR concentration 270 nM, RXRa partner concentration 90 nM)
Method in brief: as §1

[3] = tested on: RARg homodimer (NR concentration 270 nM)
Method in brief: as §1

[4] = tested on: RXRa DBDmut IVT, anti-RXR (DBD mutation: RXRa K156A/R161A, NR concentration 90 nM)
Method in brief: as §1

[5] = tested on: RXRa homodimer (NR concentration 180 nM)
Method in brief: as §1

[6] = tested on: THRa:RXRa (NR concentration 90 nM, RXRa partner concentration 90 nM)
Method in brief: as §1

[7] = tested on: THRa homodimer (NR concentration 90 nM)
Method in brief: as §1

[8] = tested on: VDR homodimer (NR concentration 270 nM)
Method in brief: as §1

Sequence	PBM binding z-score [1]	PBM binding z-score [2]	PBM binding z-score [3]	PBM binding z-score [4]	PBM binding z-score [5]	PBM binding z-score [6]	PBM binding z-score [7]	PBM binding z-score [8]
CCTACTGGGCCAAAAAGGTCATTTATGCCGATAA	4.03	4.11	3.43	0.766	4.35	2.85	0.395	2.46
TCTGGTTGGTCACGGAGGTCACACACGACGGGTA	4.58	4.91	5.28	0.702	4.97	3.58	2.93	3.66
CGTCAAAGTTGAACTAAGGTAACGTAAAGCACGC	1.98	2.06	1.86	0.678	1.68	4.72	1.74	0.519
CCTACTGGACCATCAGGTCATTGATATCAACGTT	2.7	1.67	1.56	1.08	1.37	3.38	3.78	2.38
TCATATAGGTAAAAGGTGAAAGACGGTGTGGTAA	1.74	2.01	0.857	1.7	3.05	1.55	0.208	0.152
CGTCCAAGGTCATAGGAGGTCAGTCAAGACAGAT	5.57	6.78	7.57	3.37	6.76	5.43	3.34	4.33
TATACAGGGGCAAAGGCCAGAGTACGAATGTCGA	1.74	1.95	1.85	0.806	1.49	0.569	-0.328	0.679
TCATATAGGTAAATGCCAGGTGAAAGTCCGATCT	0.815	0.611	0.433	1.64	0.912	2.02	1.33	0.435
GCGACTGGGGCATCAGCTGGTTACCATAACTTAA	0.0831	0.0774	0.0488	-0.446	-0.273	-0.306	-0.655	-0.58
CGTCCAAGGTCAACGTCAGTGAAAGAGACTCGAA	3.98	6.3	7.13	3.49	6.13	4.04	2.55	1.8
ATCTCTAGGTAATAAGTTCAGTGAAAGAGAGGAC	2.13	1.53	1.59	1.23	0.755	1.64	1.31	2.41
ATCTCTAGGTAAAACTCAGTTCAGTGAAGAACGC	0.751	0.623	0.586	0.726	0.153	1.18	0.901	2.13
TATACAGAGTCAAAGGCCAGAGTACGAATGTCGA	0.843	0.902	1.01	-0.862	1.03	-0.0396	-0.776	0.0199
GATACAGGGTCAAGGCCTGAGTACGCGTATTGAT	3.54	5.4	5.41	2.19	5.69	3.37	0.931	2.52
ACAGACAGGCGATGAAGGTAACTCAGGCTATCAT	-0.109	-0.163	0.174	-0.246	-0.0483	0.512	-0.0858	-0.339
CGTCCAAGGTCATAGGTGGTCAGTGAAGACAGAT	4.26	5.65	5.75	3.99	5.94	4.18	2.79	3.02
ACTATTAGTTGAGACGAGGGCAATCGATAGGTTG	0.955	0.898	0.973	0.801	0.517	2.22	-0.15	1.06
CCTTACGGGTCACTCCAGGTTATGGCATCGGAGT	3.07	4.46	4.54	1.4	4.22	5.16	0.627	1.62
ACCTACGGGTCAACGAGGTTATAGCACGCGTATA	3.18	5.47	4.95	2.06	5.89	3.88	0.718	3.51

Sequence	PBM binding z-score [1]	PBM binding z-score [2]	PBM binding z-score [3]	PBM binding z-score [4]	PBM binding z-score [5]	PBM binding z-score [6]	PBM binding z-score [7]	PBM binding z-score [8]
CAAACTTGGTCAAAGGTCAAAGTCGAGCCAACCA	4.86	7.37	6.36	1.58	8.93	3.89	0.672	2.28
TGTGCTAGGTCAGTTGGTCAGCTAACGAGCTGCC	2.66	2.6	3.48	-0.535	0.793	1.14	-0.0529	-0.504
CAGCCTAGGTCAGGGCAAGTATAGGAGGAACGTT	2.89	3.37	4.42	0.0937	2.07	2.2	0.481	-0.0774
ACTTACGAGTCAACGAGGTTATAGCACGCGTATA	0.874	1.07	0.785	0.637	1.59	2.04	0.474	0.877
CCTCGGAGGACAGAAGGTCAGAGATGTCCGCTTT	3.39	3.26	3.21	-0.0318	1.74	2.05	-0.116	0.382
CCTACTGGGCCAAATAGGTCATTGATGCCGATAA	2.48	2.17	2.25	-0.057	2.2	1.67	-0.13	0.916
ACTTACCGGTCAACGAGGTTATAGCACGCGTATA	2.92	3.45	3.85	1.25	2.27	2.69	1.21	2.26
CGAACTAGGTCAAGGAGAGTGAATCTCCGCACGC	2.9	3.91	4.76	1.44	2.85	2.28	0.799	-0.00315
AGAATGAGGTTATTAAGATCAAGGAATTGCGGTC	0.762	1.21	0.86	2.05	1.86	2.13	0.766	1.61
AGAACGAGGGCACGCTGAGTAGATAGCAGAGTAG	0.843	1.94	2.23	1.58	1.45	1.58	-0.259	0.46
CCTACTGGGCCATCAGGTCCTTGATATCAACGTT	0.0749	-0.0484	0.0919	-0.586	-0.412	0.183	0.322	0.000123
GGAACGAGGGCAACTTGATAGCAGAGTTTGATGG	1.42	1.7	2.17	2.2	1.13	1.26	0.0506	1.35
AGTCAAAGTACAGGACGAGGTAACGTAAAGCACG	0.274	0.526	0.919	-0.155	0.598	1.39	0.878	-0.0315
CGTTCAAGGTCAGCAGGTCAGTGAAAGCGACGTG	5.45	6.75	7.14	3.31	5.46	4.18	3.13	2.25
AGAATGAGGTTCAGATCAGGGAAACAGAATACAT	0.405	0.907	0.758	1.63	1.02	2.61	-0.043	1.03
GCAGACAGGTGAAACGCAGGTAACTTAGGGTGGC	0.119	0.872	0.154	-0.334	0.754	1.55	-0.353	-0.61
GCGACTGGGGCAAAGCAGGTTACCAGAAGGTTGG	1.32	0.622	0.806	-0.155	0.313	2.87	-0.356	-0.376
ATCACTAGGTAAAGATAGTTCAGTGAATGCAAAT	0.839	0.649	0.795	-0.617	0.325	0.492	0.0795	0.49
ATATGTAGGTTAGCTGGGGTCATGCAGACTAGGC	4.19	4.65	3.65	1.38	6.31	5.42	3.72	4.15

Sequence	PBM binding z-score [1]	PBM binding z-score [2]	PBM binding z-score [3]	PBM binding z-score [4]	PBM binding z-score [5]	PBM binding z-score [6]	PBM binding z-score [7]	PBM binding z-score [8]
ATATGTAGGTTATCGGGGCATTCAGTTTGCGCAT	1.53	1.3	1.24	1.35	1.25	1.49	1.4	2.14
GCTGCTAGGTCGGGTTGGTCAGCTAACGGGTACG	0.957	0.215	0.167	-0.0966	0.0101	0.409	0.283	0.431
TCTTGTAGATAAAAGGTTAAGAAAGCCGAAGCCT	1.42	1.43	0.971	1.2	2.28	1.14	-0.62	0.00564
CAAACTAGGTCACCGGAATGTCAAAGTCCGCATG	4.04	5.43	5.46	1.81	3.7	3.71	2.04	0.883
ATCTCTAGGTAACAAGATCAGTGAAAGAGAGGAC	0.262	0.574	0.868	-0.259	0.265	0.927	0.466	0.364
CGTCCTAGGTCAGAGAGGTCAGTGAATGCCGAGT	4.71	5.31	5.94	1.92	4.49	3.77	1.92	3.9
TCTGCTAGGTCAACGATGGTCACCTAATCTGCTA	3.63	4.17	4.77	1.06	2.69	3.58	1.37	0.156
CCTTACGGGTCACTGACAGGTTATAGCATTTGGA	3.39	6.19	4.95	1.95	5.59	2.98	0.283	1.03
CCTAGGAGGACAGAAGGTCAGAGCTGTCCGCTTT	3.34	3.28	2.78	0.179	1.84	2.25	-0.21	-0.00238
ATCTCTAGCTAAGACTCAGTTCAGTGAAGAACGC	0.502	0.00118	-0.132	0.313	0.0167	0.338	0.471	1.11
GCTATTCGTTGAAAGGGCAACCGAATGATTCTCG	1.85	1.23	1.21	0.319	0.916	0.348	-0.335	-0.329
CGTCGAAGGTCAGAGAGGTCAGTGAATGCCGAGT	5.14	6.51	7.29	2.6	5.68	3.85	1.32	5.14
GCTAGCAGGCCATTTGTGTCACTCAATGACGGGC	-0.0499	-0.217	0.011	0.131	-0.25	-0.583	-0.967	-0.895
TCATATAGATAAACAGGTGAAAGTCCGTAAGTTA	0.615	0.467	0.388	1.94	1.33	0.561	0.191	0.676
ACATACAGGTGAGTGAAGGTAACTCAGCTGGACG	0.773	1.2	0.903	0.0119	0.795	2.21	-0.215	0.00472
TAACCTAGGTCATGGGCCAGTATACCACGCGAAC	3.63	5.07	5.12	1.07	4.02	3.3	1.87	1.35
TCAGACACGTGAAGGTAACTCAGGTACGCAGTCG	0.104	0.176	0.219	1.06	0.661	1.21	-0.125	0.218
ATCTCTAGGTAAACTTCAGTGAAAGATCGATAGA	0.191	0.307	0.513	0.168	0.222	0.667	0.466	0.34
CTACCAAGGTGAACAAGGTCGTTGCTTACTATTC	2.09	1.83	1.34	1.73	2.12	3.15	2.03	2.89
